According to the supplement of paper PMC8975748:
Counter-ions that a name gives are not always drawn. ± gives the standard deviation of the averaged measurements.

Key:
[1] = tested on: Saccharomyces cerevisiae BY4741 SeMeCo community; experiment: mean cell size (pixel area) (pixels); higher = larger cells; details: 10 µM; 24 h; SM minimal medium
Outline: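 A fluorescent Saccharomyces cerevisiae BY4741 community carrying four plasmids was used, with each plasmid complementing one auxotrophy and bearing a fluorescent marker. An overnight preculture at OD600 = 1.0 was diluted to OD600 = 0.3, and 70 µl went into 384-well plates acoustically predosed with drug (final 10 µM) in SM medium for 24 h. After paraformaldehyde fixation, cells were imaged by automated confocal microscopy and analysed in Harmony, giving the mean cell pixel area per well. Each value is the average of 3 replicates. Same SeMeCo high-content imaging drug screen: Selleck FDA-approved drugs at 10 µM, 24 h in SM medium, 384-well plates, 3 replicates.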

[2] = tested on: Saccharomyces cerevisiae BY4741 SeMeCo community; experiment: z-score of prototroph abundance vs DMSO median; higher = larger share of this subpopulation than in DMSO controls; details: 10 µM; 24 h; SM minimal medium; subpopulation (auxotrophy): Prototroph
Outline: (§1)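 Scoring was based on each subpopulation's abundance, expressed as a z-score against the vehicle-well median. A Saccharomyces cerevisiae BY4741 community with four plasmids, each restoring one auxotrophy and encoding a distinct fluorescent protein, was pre-grown overnight to OD600 1.0, diluted to 0.3, and added at 70 µl to 384-well plates acoustically predosed with library drugs (10 µM final). It then grew 24 h in minimal SM medium before paraformaldehyde fixation and automated confocal microscopy, with single-auxotroph fluorescent strains setting thresholds and autofluorescence correction.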

[3] = tested on: Saccharomyces cerevisiae BY4741 SeMeCo community; experiment: z-score of subpopulation abundance vs DMSO median, subpopulation auxotrophic for M; higher = larger share of this subpopulation than in DMSO controls; details: 10 µM; 24 h; SM minimal medium; subpopulation (auxotrophy): M
Outline: as §1

[4] = tested on: Saccharomyces cerevisiae BY4741 SeMeCo community; experiment: z-score of subpopulation abundance vs DMSO median, subpopulation auxotrophic for L; higher = larger share of this subpopulation than in DMSO controls; details: 10 µM; 24 h; SM minimal medium; subpopulation (auxotrophy): L
Outline: as §1

[5] = tested on: Saccharomyces cerevisiae BY4741 SeMeCo community; experiment: z-score of subpopulation abundance vs DMSO median, subpopulation auxotrophic for U; higher = larger share of this subpopulation than in DMSO controls; details: 10 µM; 24 h; SM minimal medium; subpopulation (auxotrophy): U
Outline: as §1

[6] = tested on: Saccharomyces cerevisiae BY4741 SeMeCo community; experiment: z-score of subpopulation abundance vs DMSO median, subpopulation auxotrophic for H; higher = larger share of this subpopulation than in DMSO controls; details: 10 µM; 24 h; SM minimal medium; subpopulation (auxotrophy): H
Outline: as §1

[7] = tested on: Saccharomyces cerevisiae BY4741 SeMeCo community; experiment: z-score of subpopulation abundance vs DMSO median, subpopulation auxotrophic for LU; higher = larger share of this subpopulation than in DMSO controls; details: 10 µM; 24 h; SM minimal medium; subpopulation (auxotrophy): LU
Outline: as §1

[8] = tested on: Saccharomyces cerevisiae BY4741 SeMeCo community; experiment: z-score of subpopulation abundance vs DMSO median, subpopulation auxotrophic for LM; higher = larger share of this subpopulation than in DMSO controls; details: 10 µM; 24 h; SM minimal medium; subpopulation (auxotrophy): LM
Outline: as §1

[9] = tested on: Saccharomyces cerevisiae BY4741 SeMeCo community; experiment: z-score of subpopulation abundance vs DMSO median, subpopulation auxotrophic for HM; higher = larger share of this subpopulation than in DMSO controls; details: 10 µM; 24 h; SM minimal medium; subpopulation (auxotrophy): HM
Outline: as §1

[10] = tested on: Saccharomyces cerevisiae BY4741 SeMeCo community; experiment: z-score of subpopulation abundance vs DMSO median, subpopulation auxotrophic for HU; higher = larger share of this subpopulation than in DMSO controls; details: 10 µM; 24 h; SM minimal medium; subpopulation (auxotrophy): HU
Outline: as §1

[11] = tested on: Saccharomyces cerevisiae BY4741 SeMeCo community; experiment: z-score of subpopulation abundance vs DMSO median, subpopulation auxotrophic for UM; higher = larger share of this subpopulation than in DMSO controls; details: 10 µM; 24 h; SM minimal medium; subpopulation (auxotrophy): UM
Outline: as §1

[12] = tested on: Saccharomyces cerevisiae BY4741 SeMeCo community; experiment: z-score of subpopulation abundance vs DMSO median, subpopulation auxotrophic for HLU; higher = larger share of this subpopulation than in DMSO controls; details: 10 µM; 24 h; SM minimal medium; subpopulation (auxotrophy): HLU
Outline: as §1

[13] = tested on: Saccharomyces cerevisiae BY4741 SeMeCo community; experiment: z-score of subpopulation abundance vs DMSO median, subpopulation auxotrophic for HLM; higher = larger share of this subpopulation than in DMSO controls; details: 10 µM; 24 h; SM minimal medium; subpopulation (auxotrophy): HLM
Outline: as §1

[14] = tested on: Saccharomyces cerevisiae BY4741 SeMeCo community; experiment: z-score of subpopulation abundance vs DMSO median, subpopulation auxotrophic for HUM; higher = larger share of this subpopulation than in DMSO controls; details: 10 µM; 24 h; SM minimal medium; subpopulation (auxotrophy): HUM
Outline: as §1

[15] = tested on: Saccharomyces cerevisiae BY4741 SeMeCo community; experiment: z-score of subpopulation abundance vs DMSO median, subpopulation auxotrophic for LUM; higher = larger share of this subpopulation than in DMSO controls; details: 10 µM; 24 h; SM minimal medium; subpopulation (auxotrophy): LUM
Outline: as §1

[16] = tested on: Saccharomyces cerevisiae BY4741 SeMeCo community; experiment: z-score of subpopulation abundance vs DMSO median, subpopulation auxotrophic for HLUM; higher = larger share of this subpopulation than in DMSO controls; details: 10 µM; 24 h; SM minimal medium; subpopulation (auxotrophy): HLUM
Outline: as §1

[17] = tested on: Saccharomyces cerevisiae BY4741 SeMeCo community; experiment: z-score of subpopulation abundance vs DMSO median, subpopulation auxotrophic for HL; higher = larger share of this subpopulation than in DMSO controls; details: 10 µM; 24 h; SM minimal medium; subpopulation (auxotrophy): HL
Outline: as §1

| SMILES | mean cell size [1] | z-score of prototroph abundance [2] | z-score of subpopulation abundance [3] | z-score of subpopulation abundance [4] | z-score of subpopulation abundance [5] | z-score of subpopulation abundance [6] | z-score of subpopulation abundance [7] | z-score of subpopulation abundance [8] | z-score of subpopulation abundance [9] | z-score of subpopulation abundance [10] | z-score of subpopulation abundance [11] | z-score of subpopulation abundance [12] | z-score of subpopulation abundance [13] | z-score of subpopulation abundance [14] | z-score of subpopulation abundance [15] | z-score of subpopulation abundance [16] | z-score of subpopulation abundance [17] |
| --- | --- | --- | --- | --- | --- | --- | --- | --- | --- | --- | --- | --- | --- | --- | --- | --- | --- |
| CC(C)C(=O)c1c(C(C)C)nn2ccccc12 [Ibudilast] | 12.6 ± 0.22 | 0.24 | -0.62 | -0.54 | 1.05 | -1.02 | 0.04 | -0.43 | -1.12 | 0.99 | 1.06 | -0.65 | -0.49 | -0.38 | -0.2 | -0.23 |  |
| CCCCCCCCN=C(N)NC(N)=NCc1ccc(Cl)c(Cl)c1 [Olanexidine Hydrochloride semihydrate] | 9.82 ± 0.35 | -19.3 | -3.65 | -3.44 | -3.91 | 4.73 | 2.95 | -0.77 | 13.8 | 5.71 |  | 5.73 | 72.9 | 34.7 | 21.6 | 213 | 11.1 |
| CCNC(=O)[C@@H]1CCCN1C(=O)[C@H](CCCNC(=N)N)NC(=O)[C@H](CC(C)C)NC(=O)[C@@H](CC(C)C)NC(=O)[C@H](Cc1ccc(O)cc1)NC(=O)[C@H](CO)NC(=O)[C@H](Cc1c[nH]c2ccccc12)NC(=O)[C@H](Cc1c[nH]cn1)NC(=O)[C@@H]1CCC(=O)N1 [Leuprolide Acetate] | 12.5 ± 0.15 | -0.62 | 0.38 | 0.44 | 0.31 | 0.67 | -0.03 | 0.63 | 0.95 | 1.03 | 0.23 | 0.54 | 0.28 | 0.45 | 0.35 | 0.75 | 0.14 |
| Cc1ccc(-c2cc(C(F)(F)F)nn2-c2ccc(S(N)(=O)=O)cc2)cc1 [Celecoxib] | 12.5 ± 0.15 | 0.84 | -0.11 | 0.82 | -0.79 | 0.01 | -0.19 | -0.61 | -0.54 | -0.62 | -0.75 | -0.86 | -0.37 | -0.8 | -0.48 | -0.44 |  |
| CCN(CC)CCOc1ccc2c(c1)C(=O)c1cc(OCCN(CC)CC)ccc1-2 [Tilorone dihydrochloride] | 12.3 ± 0.13 | 0.72 | -1.12 | -0.72 | 0.24 | 0.18 | -0.27 | -0.86 | -1.02 | 0.05 | -0.31 | -0.23 | 0.21 | -0.66 | -0.39 | -0.11 |  |
| COc1ccc(CCN(C)CCCC(C#N)(c2ccc(OC)c(OC)c2)C(C)C)cc1OC (stereo unspecified) [Verapamil HCl] | 12.6 ± 0.13 | -0.19 | 1.34 | 0.1 | 0.6 |  | -0.58 | 0 | -0.27 | 0.54 |  | 0.26 | 0.44 | 0.05 | 0.79 | 0.13 | 0.26 |
| CS(=O)(=O)Nc1ccc([N+](=O)[O-])cc1Oc1ccccc1 [Nimesulide] | 12.5 ± 0.22 | 0.12 | -0.1 | 0.65 | -0.45 | -0.25 | 0.49 | 0.74 | 0.64 | -0.2 |  | 0.61 | -0.08 | 0.28 | 0.62 | 0.87 | 0.8 |
| CCCCOc1cc(C(=O)NCCN(CC)CC)c2ccccc2n1 [Dibucaine HCl] | 12.3 ± 0.24 | 0.15 | -0.03 | -0.47 | 0.46 |  | -0.21 | 0.03 | -0.88 | -0.13 |  | -0.62 | -0.03 | 0.03 | -0.54 | -0.06 | -1.25 |
| CC[C@@H]1/C=C(\C)C[C@H](C)C[C@H](OC)[C@H]2O[C@@](O)(C(=O)C(=O)N3CCCC[C@H]3C(=O)O[C@H](/C(C)=C/[C@@H]3CC[C@H](Cl)[C@H](OC)C3)[C@H](C)[C@@H](O)CC1=O)[C@H](C)C[C@@H]2OC [Pimecrolimus] | 11.6 ± 0.16 | -1.82 | 1.75 | 3.91 | -1.72 | 1.91 | -0.41 | 4.26 | 1.95 | -0.6 | -0.8 | 1.88 | 2.14 | 0.94 | 4.36 | 2.63 |  |
| COc1ccc(CC2c3cc(OC)c(OC)cc3CC[N+]2(C)CCC(=O)OCCCCCOC(=O)CC[N+]2(C)CCc3cc(OC)c(OC)cc3C2Cc2ccc(OC)c(OC)c2)cc1OC (stereo unspecified) [Atracurium Besylate] | 12.4 ± 0.24 | -0.17 | -0.87 | 1.52 | -0.48 | 0.57 | 0.39 | 0.79 | 0.41 | 0.23 | -0.21 | 0.55 | 0.51 | 0.71 | 0.45 | -0.07 | 1.4 |
| CC[C@H](C)C(=O)O[C@H]1CCC=C2C=C[C@H](C)[C@H](CC[C@@H]3C[C@@H](O)CC(=O)O3)[C@H]21 [Mevastatin] | 11.6 ± 0.14 | 0.08 | -0.77 | -0.41 | 0.22 | -0.21 | 0.06 | -0.31 | -0.1 | 0.2 | 0.52 | 0.15 | -0.6 | -0.29 | -0.11 | -0.71 | 0.72 |
| CCCC(=O)OCOC(=O)C1=C(C)NC(C)=C(C(=O)OC)C1c1cccc(Cl)c1Cl (stereo unspecified) [Clevidipine Butyrate] | 12.4 ± 0.13 | 1.07 | 4.72 | 2.14 | -3.89 | 1.96 | -5.98 | 3.42 | 2.78 | -5.62 | -5.87 | -3.55 | 3.24 | -4.83 | -4.1 | 0.59 | 2.31 |
| C[C@@H](O)[C@H]1C(=O)N2C(C(=O)O)=C(S[C@@H]3CN[C@H](C(=O)N(C)C)C3)[C@H](C)[C@H]12 [Meropenem] | 12.4 ± 0.19 | 0.37 | -0.33 | 0.05 | -0.22 | -0.03 | -0.26 | -0.29 | 0.18 | -0.01 | -0.33 | 0.14 | -0.34 | 0.12 | -0.39 | -0.68 | -0.23 |
